# SW480 rerep: induces DNA re-replication in SW480 colon adenocarcinoma cells; SW480 DNA re-replication, Hoechst DNA content imaging, 48 h; Potency, µM (doses to about 46.1 µM), inactives show top-dose re-replication activation, hits mostly activators; hit rate 1.8% among 340,000; AID 624297; further: potency means the concentration at half of the fitted maximal effect; % of control where 0% means no effect; nearly all actives have a fitted effect of over 55% in size
#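 250 cells/well; 23 nL cpd via pin tool; 48 hr, 37 C, 5% CO2; Hoechst 40 min; imager read of total nuclear intensity, ex 405/em 500-530 nm.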
# IL-1B inflam inh: inhibitors of inflammasome signaling (IL-1 beta secretion); THP-1 LPS/ATP IL-1B secretion, AlphaLISA, 16 h; stronger effect = lower value; activity change, % at 57.5 µM; hit rate 4.7% among 360,000; in the data active means activity change below about -50%; inconclusive means mostly about -30% to -49%; further: on the % scale 0 is the no-effect control and ±100 the full control effect
#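 THP-1 cells pretreated 1 hr with compounds (up to 57.5 uM final), then stimulated with LPS (250 ng/mL final) plus ATP (1.25 mM final); secreted IL-1B measured by AlphaLISA after 16 hr, decreased signal indicating inhibition.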
# KB-V1 MDR tox: kills drug-selected multidrug resistant KB-V1 cells; KB-V1 MDR cells viability, CellTiter-Glo, 72 h; Potency, µM (doses to about 46.1 µM), actives largely listed as cytotoxic; hit rate 3.4% among 400,000; further: potency means the concentration at half of the fitted maximal effect; on the % scale 0 is the no-effect control and ±100 the full control effect; nearly all actives have a fitted effect of over 60% in size
#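 Following 72 h at 37 degrees C with compound, KB-V1 cell viability was read by CellTiter-Glo luminescence, medium being phenol-red-free DMEM plus 10% FBS; concentration-response parameters came from normalized, curve-fitted qHTS data.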
# KB-3-1 cytotox: KB-3-1 parental cell cytotoxicity | KB-3-1 viability, CellTiter-Glo ATP luminescence, 72 h | Potency, µM (highest dose often 46.1 µM), most hits filed as cytotoxic | hit rate 1.4% among 400,000; further: potency means the concentration at half of the fitted maximal effect; on the % scale 0 is the no-effect control and ±100 the full control effect; nearly all actives have a fitted effect of over 60% in size
#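 Cells are dispensed, compounds pinned in, plates held at 37 °C for 72 h, then CellTiter-Glo is added and luminescence read after 10 minutes. Cell line: parental KB-3-1 in phenol-red-free DMEM, 10% FBS.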
# MCF10A rerep: induces DNA re-replication in MCF 10a normal breast cells; MCF 10A DNA re-replication, Hoechst nuclear intensity, 48 h; Potency, µM (doses to about 46.1 µM), for inactives: top-dose activity, positive = re-replication, most hits filed as activators; hit rate 2.9% among 350,000; AID 624296; further: potency means the concentration at half of the fitted maximal effect; % of control where 0% means no effect; nearly all actives have a fitted effect of over 50% in size
# An asterisk follows results filed as active; i = inactive; ? = inconclusive; nt = no result given; [ ] = remark or other dose. Compounds with a hit are over-represented: about 9.9% of the library has one in this group of screens. Unless noted, the call rests on the fitted dose curve; in most records, active means well fitted curve in the direction sought with a large enough effect; inconclusive means small, poorly fitted or top-dose-only effect, or another doubt; inactive means no such curve, though single readings can be large; an effect the other way counts as inactive or inconclusive.
SMILES,SW480 rerep,IL-1B inflam inh,KB-V1 MDR tox,KB-3-1 cytotox,MCF10A rerep
O=C1NC2=C(CCc3ccccc32)C(c2ccc(Br)cc2)N1 (centres undefined),13.0%,-4.6,20.6µM*,i,?
Fc1ccccc1NC(=S)Nc1cccc2cnccc12,-3.7%,0.6,23.1µM*,?,7.9%
C/C(=N/NC(=O)c1cccc(C)c1)c1c(O)cc(C)oc1=O,-4.7%,-8.2,?,?,4.6%
Cc1ccc(S(=O)(=O)NCC2(c3ccccc3)CCN(C)CC2)cc1,?,-65.9*,i,i,3.5%
Cc1ccc(NC(=O)CSc2ncnc3ccccc23)cc1S(=O)(=O)N1CCCCCC1,-4.7%,-90.0*,?,i,?
Cc1ccc(-c2nc(NCCCO)c3ccccc3n2)cc1,3.5%,?,?,i,9.5%
COC(=O)c1c(NC(=O)C(C)C)sc2c1C(C(=O)OC)CC2 (centres undefined),-3.5%,6.2,13µM*,?,-2.8%
COc1cccc(C2NC(=O)NC(C)=C2C(=O)Nc2ccc(C)cc2)c1 (centres undefined),-2.4%,12.9,i,i,1.1%
O=C(Nc1sc2c(c1C(=O)NCc1ccco1)CCCC2)c1ccc2c(c1)OCO2,2.0%,-6.1,14.6µM*,i,?
COc1ccc2c(c1)[C@H]1[C@H](CO2)[C@H](c2ccccc2)[C@]2(C)C(=O)Nc3ccc(C)cc3C(=O)N12,?,-27.9,i,?,20.6µM*
O=C(c1ccc(F)cc1)C1CCN(C(=S)Nc2ccc(F)cc2)CC1,-5.2%,-25.6,i,i,1.9%
O=S(=O)(NC(=NCCc1ccc(Cl)cc1)c1ccccc1Cl)c1cccs1,?,-68.2*,?,i,-44.0%
O=C(COc1ccc(Cl)cc1)c1ccc(O)cc1O,-0.3%,-66.6*,i,i,8.8%
CC(=O)O[C@H]1[C@H](O)[C@H](Oc2c(O)c(C)c3c4c2[C@@H](C)CC[C@@H]4[C@@H](C)C[C@H]3C=C(C)C)O[C@@H](C)[C@H]1O,-3.8%,-77.4*,i,i,?
COc1cc(CNCc2ccco2)ccc1OCc1ccccc1,1.2%,?,?,i,13.2%
CC(C)Cn1c(=O)c(C(=O)Nc2ccncc2)c(O)c2ccccc21,?,0.0,i,7.31µM*,?
C=CCn1c(=O)c(C(=O)Nc2ccccc2O)c(O)c2ccccc21,0.4%,23.6,i,i,19.8%
CC(Oc1ccc(Cl)cc1Cl)C(=O)NCCC1=CCCCC1 (centres undefined),-1.0%,-56.8*,i,i,4.4%
COc1cc(NS(=O)(=O)c2ccc(OC)c(C)c2C)c(OC)cc1Cl,5.62µM*,-4.3,i,3.26µM*,?
O=C1C(Br)=C(c2ccccc2)C(c2ccccc2)=C1c1ccccc1,2.91µM*,-12.6,?,6.51µM*,3.66µM*
CC(=O)Nc1ccc2c(COC(=O)[C@H](C)N3C(=O)C4CCCCC4C3=O)cc(=O)oc2c1 (some centres undefined),-2.1%,20.8,i,?,-19.7%
O=C(NC(CC(=O)N1CCCC(C(F)(F)F)C1)c1ccccc1)c1ccccc1Cl (centres undefined),0.8%,21.8,?,i,-22.4%
CC(=O)c1sc(N/N=C/c2cccc(O)c2)nc1C,-9.2%,43.4,i,i,11.9%
CCC(C)NC(=O)c1ccccc1NC(=O)c1ccc(CSc2ccc(C)cc2)cc1 (centres undefined),-13.6%,8.2,i,i,17.1%
CCc1ccccc1NC(=O)CN(Cc1ccccc1)S(=O)(=O)c1ccc2nc(C)sc2c1,nt,nt,i,i,nt
SMILES,SW480 rerep,IL-1B inflam inh,KB-V1 MDR tox,KB-3-1 cytotox,MCF10A rerep
N#CC1=C(N)OC2=C(CN(Cc3ccccc3)C/C2=C\c2cccnc2)C1c1cccnc1 (centres undefined),-0.5%,-8.4,i,i,9.3%
CC(=O)Nc1ccc(CNc2nc3cc(-c4ccsc4)sc3c(=O)n2C)cc1,nt,56.4,23.1µM*,?,nt
COc1ccc(OC)c2c1C(=O)C(Cl)=C(Cl)C2=O,?,-117.4*,5.17µM*,5.8µM*,2.59µM*
Fc1ccc(NC(=S)Nc2cc(Cl)ccc2Cl)cc1,-7.0%,17.6,?,i,-15.2%
COc1ccccc1N(C1=NCCCS1)S(=O)(=O)c1ccc(C(C)(C)C)cc1,13.4%,-8.8,23.1µM*,?,1.4%
COCCn1nnnc1C(c1ccc(C)cc1)N1CCN(Cc2ccc3c(c2)OCO3)CC1 (centres undefined),-6.8%,-14.4,i,i,-10.5%
Cc1[nH]n2c(=O)cc(-c3ccccc3Cl)nc2c1-c1ccccc1,nt,nt,i,6.51µM*,nt
COc1ccc2c(c1)c1ncn(CCN3CCCCC3)c(=O)c1n2C,1.7%,-17.9,i,i,5.0%
O=C(Nc1sc2c(c1C(=O)O)CCCCC2)c1ccccc1F,6.6%,-0.7,i,11.6µM*,12.8%
Cc1ccc(-c2nnc(N3CC(C)OC(C)C3)c3ccccc23)cc1 (centres undefined),-4.9%,-74.7*,i,i,-2.6%
CCCCNC(=O)COC(=O)c1c2c(nc3ccccc13)/C(=C\c1cccs1)CC2,?,-12.1,?,?,?
CN(C)c1nc(NS(=O)(=O)c2ccc(Cl)cc2)nc(N(C)C)n1,1.8%,-4.0,13µM*,i,9.0%
Cc1ccc(C)c(C(C)NC(=O)c2ccc(Br)o2)c1 (centres undefined),-10.7%,-57.2*,?,i,1.6%
CC1CC(C)(C)Nc2ccc(N=O)cc21 (centres undefined),2.31µM*,-105.3*,i,i,23.1µM*
CC(C)CNC(=O)c1ccccc1NC(=O)CCSc1ccccc1,0.8%,3.4,20.6µM*,i,?
Clc1ccc2c(c1)-c1nnc(Br)n1-c1ccccc1S2,-3.3%[9.22 µM],-55.1*,i,i,8.4%
Cc1cccc(-c2noc(-c3csc([C@@H]4C[C@H](O)[C@@H](CO)O4)n3)n2)c1,nt,-20.7,i,i,nt
Cc1ccc(NC(=O)C2CCN(S(=O)(=O)c3c(C)noc3/C=C/c3ccco3)CC2)nc1,6.5%,0.0,?,?,?
Cn1c(N)c(C(=O)COC(=O)COc2ccc3ccccc3c2)c(=O)n(C)c1=O,-6.6%,10.1,i,i,2.2%
O=C(c1ccc(Cl)c(S(=O)(=O)N2CCCCC2)c1)N1CCCC(C(F)(F)F)C1 (centres undefined),-10.6%,32.8,i,i,?
COc1cccc(C(=O)NCCS(=O)(=O)N2CCCCC2)c1,-0.6%,-2.9,i,i,-2.3%

# Assay outcomes from PubChem BioAssay.
